Reference: PubChem BioAssay (NCI)
About 79,000 compounds went through this panel and 15% of them were active in at least one assay; those are over-represented in the sample as a whole. A number with no mark means an inactive call. Activity calls are given as the source filed them. Cut-off read from the data, not from the text of the source: active = growth inhibition above about 70%; inactive = the rest.

Tests used:
[1] = NCI Yeast Anticancer Drug Screen. Data for the rad50 strain (AID 155);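 note: 0% = growth of vehicle-only cultures of the same strain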; details: S. cerevisiae rad50 strain growth inhibition, stronger effect = higher value
How it was run: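 Cells are treated with compound, grown, and their growth is then scored against vehicle-only cultures of the same repair-deficient yeast strain.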

[2] = NCI Yeast Anticancer Drug Screen. Data for the mec2-1 strain (AID 157); details: S. cerevisiae mec2-1 strain, stronger effect = higher value
How it was run: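 Strain: mec2-1 (DNA repair/cell cycle alteration). Compound exposure, then growth measured; inhibition expressed relative to vehicle.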

[3] = NCI Yeast Anticancer Drug Screen. Data for the sgs1 mgt1 strain (AID 161);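 note: 0% = growth of cultures given vehicle only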; details: S. cerevisiae sgs1 mgt1 strain, stronger effect = higher value
How it was run: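 Mutant yeast exposed to compound; growth scored against vehicle-only wells.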

[4] = NCI Yeast Anticancer Drug Screen. Data for the cln2 rad14 strain (AID 165);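 note: 0% = growth equal to vehicle treated cultures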; details: S. cerevisiae cln2 rad14 strain, stronger effect = higher value
How it was run: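 Compounds are applied to the cln2 rad14 yeast strain, and growth is then compared with that of vehicle-treated cultures to give inhibition.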

[5] = NCI Yeast Anticancer Drug Screen. Data for the bub3 strain (AID 167); details: S. cerevisiae bub3 mutant strain, stronger effect = higher value
How it was run: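 Part of a panel of yeast mutants defective in DNA damage repair or cell cycle regulation. Each strain is grown with compound, and inhibition is calculated relative to solvent-treated cultures.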

[6] = NCI Yeast Anticancer Drug Screen. Data for the mlh1 rad18 strain (AID 175); details: S. cerevisiae mlh1 rad18 strain growth inhibition, stronger effect = higher value
How it was run: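 Read-out is yeast growth inhibition, calculated against vehicle-only controls. The compound was applied to a strain engineered with DNA damage repair alterations.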

[7] = at 5.0 µM (retest, dose inferred, filed as 0.5)
[8] = at 50.0 µM (retest, dose inferred, filed as 5.0)

SMILES	growth inhibition [1, 7]	growth inhibition [1, 8]	growth inhibition ([1]; at 50.0 µM)	growth inhibition [2, 7]	growth inhibition [2, 8]	growth inhibition ([2]; at 50.0 µM)	growth inhibition [3, 7]	growth inhibition [3, 8]	growth inhibition ([3]; at 50.0 µM)	growth inhibition [4, 7] [%]	growth inhibition [4, 8]	growth inhibition ([4]; at 50.0 µM)	growth inhibition [5, 7]	growth inhibition [5, 8]	growth inhibition ([5]; at 50.0 µM)	growth inhibition [6, 7]	growth inhibition [6, 8]	growth inhibition ([6]; at 50.0 µM)
Cc1ccc(N2C(=O)C(C)SC2=S)cc1Cl (configuration not stated)	2%	-4%	86.2% (active)	-1%	-1%	51.9%	1%	-25%	94.7% (active)	-2	-2%	13.7%	-4%	1%	48%	-5%	1%	93.5% (active)
COc1cc(NS(=O)(=O)c2ccc(NC(C)c3ccc4cccnc4c3O)cc2)nc(OC)n1 (configuration not stated)	3%	81% (active)	95.1% (active)	2%	40%	97.2% (active)	1%	87% (active)	69.4%	-3	78% (active)	66%	-2%	88% (active)	96.8% (active)	5%	82% (active)	97.3% (active)
Cc1ccc(OC/C=C/c2cccc(C#N)c2)cc1	-3%	2%	-0.45%	3%	-2%	11.2%	0%	18%	-2.05%	-6	-11%	44%	0%	12%	-0.9%	-5%	-1%	43.5%
C[n+]1c2ccccc2cc2[nH]c3ccccc3c21	84% (active)	93% (active)	74% (active)	86% (active)	96% (active)	78.6% (active)	89% (active)	98% (active)	79.7% (active)	63	75% (active)	64.8%	84% (active)	84% (active)	72.7% (active)	90% (active)	97% (active)	77.3% (active)
CC(C)Nc1nc(NC(C)C)c2cnn(-c3ccccc3)c2n1	0%	55%	96.7% (active)	1%	69%	83.9% (active)	2%	95% (active)	98.5% (active)	-10	24%	88.3% (active)	1%	68%	81.7% (active)	3%	74% (active)	95.5% (active)
COc1ccc2c(c1)S(=O)(=O)C(c1ccccc1)=CC2=O	81% (active)	99% (active)	99.5% (active)	87% (active)	99% (active)	99.5% (active)	91% (active)	99% (active)	99.2% (active)	66	99% (active)	97.5% (active)	87% (active)	98% (active)	99.5% (active)	95% (active)	98% (active)	99% (active)
OC(c1ccccc1)(c1ccccc1)C1CCCCC1	14%	97% (active)	25.5%	7%	97% (active)	1.7%	-4%	98% (active)	40.1%	-8	96% (active)	-5.35%	-13%	97% (active)	5.95%	2%	97% (active)	9.9%
C\C=C/C=C/C=C/C(=O)O	5%	13%	66.5%	2%	-4%	60.1%	2%	7%	42.3%	-2	3%	40.6%	4%	0%	95% (active)	1%	8%	45%
N#CC(/C=C/c1ccccc1)(NO)Nc1cccc(Cl)c1 (configuration not stated)	6%	98% (active)	99.2% (active)	32%	99% (active)	99.6% (active)	39%	99% (active)	99.1% (active)	10	99% (active)	98.8% (active)	29%	99% (active)	99.5% (active)	23%	99% (active)	99.5% (active)
CC(=O)Oc1c2c(c(C)c3ccccc13)C(=O)c1cccnc1C2=O	6%	4%	98.4% (active)	6%	5%	98.8% (active)	5%	6%	98.7% (active)	10	0%	97.8% (active)	4%	-1%	98.2% (active)	3%	2%	98.6% (active)
CC(=O)Nc1ccc(-c2ccccc2)cc1[N+](=O)[O-]	-3%	4%	14.9%	-4%	0%	16.6%	-2%	0%	-24.1%	0	-7%	-113%	1%	5%	44.4%	-2%	2%	41.7%
CCN(CC)CCC(=O)c1ccc2c3c(n(C)c2c1)CCCC3	0%	9%	95.8% (active)	0%	9%	25.2%	-4%	26%	83.8% (active)	-5	22%	5.85%	-5%	42%	96.3% (active)	3%	21%	78.7% (active)
COC(=O)CSc1nc2ccccc2[nH]1	-146%	-48%	27%	-48%	-47%	-11.8%	-64%	-39%	-6.2%	-50	-59%	-27.1%	-63%	-46%	-19.6%	-119%	-119%	-29.6%
OCC(O)Cc1c(Cl)c(Cl)c(Oc2c(Cl)c(Cl)c(CC(O)CO)c(Cl)c2Cl)c(Cl)c1Cl (configuration not stated)	5%	7%	11.3%	5%	10%	14.6%	18%	16%	4.95%	-9	-9%	-8.05%	-1%	11%	64.7%	-1%	1%	8.75%
CCOC(=O)Cc1cc(=O)oc2c(CN3CCN(c4ccc(C)cc4)CC3)c(O)ccc12	3%	55%	60.8%	3%	77% (active)	51.7%	-1%	87% (active)	38.2%	8	74% (active)	1.2%	7%	86% (active)	26.8%	3%	81% (active)	78.8% (active)
COc1ccc(-c2c3c(cc4cc5c(cc24)OCO5)C(=O)OC3)cc1OC	26%	96% (active)	92.5% (active)	30%	96% (active)	93.9% (active)	57%	96% (active)	93.7% (active)	16	87% (active)	92.3% (active)	51%	97% (active)	92.3% (active)	62%	96% (active)	78.8% (active)
COc1cccc2c1C(=O)c1c(O)c3c(c(O)c1C2=O)C[C@@](O)(/C(C)=N/NC(N)=S)C[C@@H]3OC1CC(N)C(O)C(C)O1 (some centres not stated)	27%	91% (active)	95.5% (active)	8%	58%	94.7% (active)	3%	56%	96.3% (active)	4	38%	82.8% (active)	4%	60%	95.3% (active)	8%	75% (active)	95.7% (active)
S=C=NCCCCCCN=C=S	36%	99% (active)	99.6% (active)	41%	99% (active)	99.5% (active)	59%	99% (active)	99.3% (active)	21	99% (active)	99.3% (active)	58%	99% (active)	99.3% (active)	79% (active)	99% (active)	99.2% (active)
Cc1ccc(Nc2nc3nc[nH]c3c(=O)[nH]2)cc1CO	2%	13%	-4.35%	10%	2%	-12.4%	-12%	14%	-0.6%	-2	-4%	0%	2%	-4%	-8.75%	15%	7%	4.8%
